In the library only some 2.4% were active in any assay of this set; here they are far more common.
HSF-1 act – HSF-1 activators, primary screen, NIH3T3-HGL cells, MG132 stress, luminescence, single point; NIH3T3-HGL HSF-1 luciferase reporter, 8 h; 100% = twice DMSO control signal; activation, % at 9 µM; 1.7% of 300,000 active;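 active = mean replicate activation of at least 50% with a set share of replicates each reaching 50%; inconclusive = only one of those two conditions met; inactive = mean below 50% and too few replicates reaching it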;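 note: 0% = median of the neutral control wells and 100% = twice that signal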
TLR9-MyD88 block – inhibitors of TLR9-MyD88 association in cells, primary screen, cell-based, CHO, BLA complementation, fluorescence; CCF4 FRET ratio; inhibition, % at 4.98 µM; 0.21% of 340,000 active; AID 504734, 2011;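 active = inhibition above the mean over all tested compounds plus 3 SD, cut at about 21% in these data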;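 note: 0% = DMSO only wells and 100% = clavulanate BLA inhibitor control wells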
HSF1 inhib – HSF1 inhibitors in luciferase reporter cells, primary screen, cell-based, NIH3T3, luminescence. 0.77% of 300,000 active. NIH3T3-HGL HSE-luciferase, MG132-induced, luminescence 8 h; hits give low values. activity change, negative = inhibition, % at 7.5 µM (by protocol);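 active = more than half of replicate wells show activity change below -50%, luminescence cut by over half; inconclusive = some wells, but at most half, below -50%; inactive = no replicate well below -50%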;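 note: luciferase reports HSF-1 transcriptional activity via heat shock element; 0% = median of DMSO wells and -100% = zero luminescence signal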
NOD2-RIPK2 inh – NOD2-RIPK2 binding disruptors in cells, primary screen, fluorescence, CHO cells, BLA complementation; CCF4 ratio; Receptor-interacting serine/threonine-protein kinase 2 (Homo sapiens), O43353; 0.38% of 360,000 active; AID 624267, 2012; inhibition, % at 4.98 µM; in the data active = inhibition above about 21%;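 note: 0% = vehicle only and 100% = reference blocker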
Target sequence (O43353 whole entry, looked up): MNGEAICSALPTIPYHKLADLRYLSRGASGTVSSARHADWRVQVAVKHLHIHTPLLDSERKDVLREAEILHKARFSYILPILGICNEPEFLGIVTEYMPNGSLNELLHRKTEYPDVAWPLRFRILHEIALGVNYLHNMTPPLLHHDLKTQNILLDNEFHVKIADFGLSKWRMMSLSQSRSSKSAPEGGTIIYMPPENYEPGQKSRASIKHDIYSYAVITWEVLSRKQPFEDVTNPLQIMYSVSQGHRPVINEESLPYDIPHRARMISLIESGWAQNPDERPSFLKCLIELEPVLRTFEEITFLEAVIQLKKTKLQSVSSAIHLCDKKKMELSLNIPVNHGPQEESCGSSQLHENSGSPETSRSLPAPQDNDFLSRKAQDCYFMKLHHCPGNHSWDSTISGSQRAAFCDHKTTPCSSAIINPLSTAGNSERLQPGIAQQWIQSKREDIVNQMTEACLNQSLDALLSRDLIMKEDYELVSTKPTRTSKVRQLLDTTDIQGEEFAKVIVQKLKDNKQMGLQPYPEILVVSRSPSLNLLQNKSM
TLR4-MyD88 BLA – inhibitors of TLR4-MyD88 association in cells, primary screen, cell-based, HeLa CL3-4, BLA complementation, FRET ratio | Toll-like receptor 4 (Homo sapiens) + Myeloid differentiation primary response protein … | HeLa CL3-4 TLR4/MyD88 BLA complementation | inhibition, % at 8.4 µM | 0.18% of 200,000 active | AID 861, 2007; in the data active = inhibition above about 25%;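 note: 0% = vehicle and 100% = reference inhibitor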
An asterisk follows results filed as active; ? = inconclusive; · = no result shown.

SMILES	HSF-1 act	TLR9-MyD88 block	HSF1 inhib	NOD2-RIPK2 inh	TLR4-MyD88 BLA
COc1ccc(CCNC(=O)c2cccc(Br)c2)cc1OC	0	6	-3	-11	·
C/C(=N\NC(=O)c1c(C)nc2ccccn12)c1ccc(C(C)(C)C)cc1	-62	-3	-55*	-6	·
CC(C)n1cc(CN2CCCC(CNS(=O)(=O)c3cccc4cccnc34)C2)cn1 (centres undefined)	-71	1	-66*	-4	·
COc1ccc(N=Cc2c(O)[nH]c3ccccc23)cc1	63*	-4	40	2	-10
Cc1cc2n(n1)C(c1ccccc1)CC(c1ccc(Br)cc1)=N2 (centres undefined)	·	24*	·	22*	-10
COc1ccccc1Cn1c(C)c(C(=O)NCc2ccco2)sc1=O	·	·	·	6	·
Cc1ccc(C2/C(=C(\O)c3cnn(-c4ccccc4)c3C)C(=O)C(=O)N2CCN(C)C)o1 (centres undefined)	66*	-6	26	1	-5
Cc1cc(C)n(CC(=O)NC2C(=O)N3C(C(=O)O)=C(CSc4nnc(C)s4)CSC23)n1 (centres undefined)	9	-15	-1	1	-4
COc1cc(/C=C2/CCc3ccccc3C2=O)cc(OC)c1OC	73*	-8	43	-1	0
COc1cc(/C=N/OCC(=O)Nc2cc(C)cc(C)c2)ccc1OCc1ccc(Cl)cc1	71*	5	47	-15	-9
CCN(Cc1ccccc1)C(=O)C1CCN(Cc2sccc2C)CC1	-65	3	-56*	-16	-7
CC1(C(=O)NS(=O)(=O)c2ccccc2Cl)CCN1C(=O)Cc1cc(F)ccc1F (centres undefined)	·	·	·	-7	·
CCOc1ccc2nc(SCC(=O)c3cccs3)sc2c1	61*	-9	35	0	1
Cc1cccc(NS(=O)(=O)c2ccc(C)c(C(=O)NCCCN3CCOCC3)c2)c1	·	-2	·	-9	·
COc1ccc2nc(SCC(=O)Nc3ccc4c(c3)OCCO4)[nH]c2c1	-59	1	-53*	6	-8
O=C(OCc1ccccc1)N1CCC2CC1c1ccc(-c3cccc(F)c3)cc12 (centres undefined)	·	·	·	5	·
CC1=Nc2nc(N3CCCCCC3)c(C#N)c3c4c(nc(c23)N1)N(c1ccc2ccccc2c1)C(=O)C4	-14	7	-2	5	·
C/C(=N\N1CCN(C2c3ccccc3-c3ccccc32)CC1)c1cccnc1	-10	4	-9	-4	-3
COCCCNC(=O)c1cc(OC)c(OC)c(OC)c1	2	-8	-2	-6	1
C(=N\Nc1nc2ccccc2[nH]1)/c1ccc2ncccc2c1	41	5	15	1	·
COc1cc(CCCN2CCNC[C@@H]2Cc2ccc(O)cc2)cc(OC)c1OC	-66	-2	-55*	-4	·
CC(C)n1nnnc1SCC(=O)Nc1ccccc1F	16	-2	2	1	·
C=CCn1c(SCc2cc([N+](=O)[O-])cc3c2OCOC3)nc2cc(C(=O)O)ccc2c1=O	63*	-11	29	-3	·
CCCCCNC(=O)C(c1ccccc1F)n1c(=O)c(-c2ccco2)nc2ccccc21 (centres undefined)	·	·	·	2	·
CC1Cc2c([nH]c(=O)n(-c3ccccc3)c2=O)O1 (centres undefined)	·	2	·	-4	·
SMILES	HSF-1 act	TLR9-MyD88 block	HSF1 inhib	NOD2-RIPK2 inh	TLR4-MyD88 BLA
Cc1cc(C)nc(N2CCCC(C(=O)Nc3ccc4nc(C)c(C)nc4c3)C2)n1 (centres undefined)	57*	6	25	-14	13
Cc1csc(NC(=O)CSc2nc(=O)n(CCN(C)C)c3c2CCCC3)n1	-5	-4	-4	0	·
CN1CCN(C(=O)c2ccc(Cn3cc(Cl)cn3)o2)CC1	64*	6	15	-5	·
CCCOc1ccc(/C(O)=C2/C(=O)C(=O)N(CCN(C)C)C2c2ccc(O)c(OC)c2)cc1 (centres undefined)	-80	-4	-77*	-6	3
COc1cccc(Sc2ccccc2/C=N/NC(N)=O)c1	57*	6	20	-2	2
Cc1c(O)ccc2c(CC(=O)N[C@@H](Cc3ccc(O)cc3)C(=O)O)cc(=O)oc12	-77	2	-70*	7	·
COC[C@H]1CCCN1c1ccc2c(c1)O[C@@H](COCc1ccccc1)CN([C@H](C)c1ccccc1)S2(=O)=O	·	·	·	-20	·
CCOC(=O)c1sc2nc(C)cc(-c3ccccc3)c2c1N	14	10	5	16	9
Cc1oc(-c2cccc(Cl)c2)nc1CN1CCCC(C(=O)NCc2ccco2)C1 (centres undefined)	12	-2	4	10	18
COc1cccc(C(C[N+](=O)[O-])c2c(C)[nH]n(-c3ccccc3)c2=O)c1 (centres undefined)	278*	5	214	7	·
Cc1oc(S(=O)(=O)N(C)C)cc1C(=O)Nc1ccc(Cl)cc1	55*	-5	15	-4	·
COC(=O)c1ccc2nc(-c3ccc(C)cc3)c(CC3CCCCC3)n2c1	·	·	·	-3	·
CC(=O)NCCNC(=O)C1(C)Cc2c(-c3cccc(NC(C)=O)c3)ccnc2O1 (centres undefined)	·	·	·	-4	·
COc1cccc(CNC(=O)CCCN2C(=O)C(c3ccccc3)Oc3cccnc32)c1OC (centres undefined)	-3	5	7	6	·
O=C(CN(C(=O)c1csnn1)c1ccc(F)c(Cl)c1)NCc1ccc(F)cc1	72*	-3	23	1	·
Cc1cccc(OCC(=O)OCC(=O)Nc2sccc2C(N)=O)c1	·	-7	·	-5	·
O=C(NCCS(=O)(=O)N1CCN(c2ccccc2)CC1)C1CCCCC1	·	-7	·	-7	·
CCN(CC)S(=O)(=O)c1ccc(N2CCCC2)c(NC(=O)CSCc2c(C)noc2C)c1	·	2	·	1	·
CCOc1ccccc1CN1CCN(Cc2cn(C)nc2-c2ccccc2)CC1CCO (centres undefined)	82*	9	43	-10	8
Cc1ccc(N2C(=O)N(CC(=O)NC(N)=O)C(=O)C2C)cc1 (centres undefined)	-75	9	-69*	-3	5
Nn1c(SCC(=O)NCc2ccccc2)nnc1C1CC1	52*	2	12	0	2
O=C(O)c1cccc(NC(=S)N/N=C/c2cccnc2)c1	-62	-4	-60*	-2	0
COc1ccccc1N(CC(=O)NC1CCCC1)C(=O)CCC(=O)Nc1ccccn1	17	-6	-1	-5	·
CN(CC(=O)Nc1ccc(N2CCOCC2)cc1)Cc1c(O)ccc2ccccc12	198*	-7	160	-4	-10
COc1ccc(-c2nc3ccccc3s2)cc1NC(C)=O	31	-6	10	-4	1
Nc1cc(=O)[nH]c2ncnn12	-5	-6	-5	0	·
CCCc1c(C(=O)N/N=C/c2ccccc2C(F)(F)F)nnn1-c1nonc1N	-11	0	0	7	·
COc1ccccc1N(C(=O)CCl)c1cn(C(C)=O)c2ccccc12	-75	-2	-76*	-8	·
O=C(Cc1coc2ccc3ccccc3c12)NCc1ccccc1	-8	-8	-4	9	-12
COc1ccccc1NC(=S)N(Cc1ccco1)Cc1cc2cc(C)c(C)cc2[nH]c1=O	12	-7	6	-8	-3

Screening results as filed in PubChem.
